The entries come from a sample that favours hits as a whole.
HTT aggregate – qHTS Multiplex Assay to Identify Dual Action Probes in a Cell Model of Huntington: Aggregate Formation (GFP) | 220,000 tested, 1.1% active | Potency, µM (doses to about 46.1 µM), most hits filed as inhibitors | AID 1688, 2009 | PC12 HttQ103-GFP aggregates, Acumen cytometry, 40 h; also: nearly all actives have a fitted effect of over 60% in size
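Multiplexed with ATP-based cell death, this channel scores GFP aggregates in PC12 cells expressing inducible HTTex1-Q103-GFP. Induction used 100 nM tebufenozide; compounds were tested in concentration series.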
HTT cytoprotect – qHTS Multiplex Assay to Identify Dual Action Probes in a Cell Model of Huntington: Cytoprotection (ATP); PC12 HTT-Q103 induced, cytoprotection, ATP luminescence, 40 h; Potency, µM (doses to about 56.4 µM), usual class: activators; AID 1471, 2008; 230,000 tested, 0.14% active; also: nearly all actives have a fitted effect of over 45% in size
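PC12 cells stably carrying ecdysone-inducible Htt exon 1 (Q103)–GFP were induced with 100 nM tebufenozide (final) alongside library compounds in a dose series. Cytoprotection was scored as retained ATP by ATPlite luminescence.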
Epigenetic derep – Quantitative High-Throughput Screen for Regulators of Epigenetic Control. AID 1865, 2009. 280,000 tested, 0.2% active. murine LDR cells, GFP reporter derepression, 30 h. Potency, µM (highest dose often 53.9 µM), most hits filed as activators; also: nearly all actives have a fitted effect of over 60% in size
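Derepression of a silenced CMV-GFP reporter in murine LDR cells is scored by enumerating GFP-positive cells with a laser-scanning microplate cytometer after 30 hours of treatment at 37 C.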
TSG101-PTAP inh – qHTS Assay for Iinhibitors of HIV-1 Budding by Blocking the Interaction of PTAP/TSG101 | AID 493005, 2010 | Tumor susceptibility gene 101 protein (Homo sapiens), Q99816 | Potency, µM (highest dose often 115 µM), hits mostly inhibitors | Fluorescence polarization, FITC-PTAP peptide / Tsg101 binding | 340,000 tested, under 10 active; active = well fitted inhibition curve with a large enough effect in the main read-out, with a control signal flat, not every such curve was filed as active; inconclusive = small, poorly fitted or top-dose-only effect, or effect the other way, or a change in a side signal; inactive = no such curve, though single readings can be large or run the other way
Target sequence (Q99816 whole entry, looked up): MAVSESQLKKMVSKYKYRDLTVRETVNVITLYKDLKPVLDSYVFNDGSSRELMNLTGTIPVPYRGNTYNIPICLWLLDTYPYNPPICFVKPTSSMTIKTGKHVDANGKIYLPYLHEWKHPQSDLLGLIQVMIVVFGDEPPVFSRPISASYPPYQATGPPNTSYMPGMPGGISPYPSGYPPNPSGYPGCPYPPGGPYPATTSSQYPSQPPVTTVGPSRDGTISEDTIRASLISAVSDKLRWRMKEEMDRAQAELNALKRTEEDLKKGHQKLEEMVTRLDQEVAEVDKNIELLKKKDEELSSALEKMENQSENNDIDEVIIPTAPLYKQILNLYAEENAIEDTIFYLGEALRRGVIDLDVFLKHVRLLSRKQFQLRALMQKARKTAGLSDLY
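Fluorescence polarization binding of Tsg101 binding domain (10 uM final) to FITC-labeled PTAP peptide (50 nM final) in HEPES pH 7.5 buffer with NaCl, Tween 20, EDTA, TCEP. Compounds added before peptide; binding 20 min at RT.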
Anesthetic bind – qHTS Assay for Identification of Novel General Anesthetics; Ferritin light chain (Equus caballus), P02791; apoferritin/1-aminoanthracene competitive binding, fluorescence; Potency, µM (titrated, usually from 77.5 µM), most hits filed as inhibitors; 350,000 tested, 0.074% active; also: nearly all actives have a fitted effect of over 20% in size
Target sequence (P02791 2-175 limits assumed): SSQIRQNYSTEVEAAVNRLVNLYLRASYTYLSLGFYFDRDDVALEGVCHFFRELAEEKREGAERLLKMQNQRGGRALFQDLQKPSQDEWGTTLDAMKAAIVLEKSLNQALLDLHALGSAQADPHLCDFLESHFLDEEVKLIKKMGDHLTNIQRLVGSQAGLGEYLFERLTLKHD
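Horse-spleen apoferritin (10 uM) was mixed with 50% saturated 1-aminoanthracene in PBS, exposed to compounds for 10 min at room temperature, and read for fluorescence (ex 380 nm, em 535 nm). Competitive displacement was fitted with a four-parameter Hill equation.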
PINK1 modulator – A Quantitative High throughput Screen to Identify Chemical Modulators of PINK1 Expression; 410,000 tested, 0.2% active; Potency, µM (highest dose often 76.6 µM), most hits filed as activators; PINK1 immunofluorescence, high-content cytometry, 24 h; AID 624263, 2012; active = well fitted activation curve with a large enough effect; inconclusive = small, poorly fitted or top-dose-only effect; cell line not stated here; also: nearly all actives have a fitted effect of over 65% in size
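PINK1 protein level read as immunofluorescence by microplate cytometer in a fixed, stained stable cell line after 24 h exposure to five compound concentrations, with CCCP as control.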
Each line names hits and unclear results; the compound was inactive in the other large screens. Unless noted, calls follow the shape of the dose curve; as a rule, active = well fitted curve in the direction sought with a large enough effect; inconclusive = small, poorly fitted or top-dose-only effect, or another doubt; inactive = no such curve, though single readings can be large; an effect the other way counts as inactive or inconclusive.

C=CCOc1ccccc1/C=N/NC(=O)c1ccc(Cl)cc1Cl	none
CN(C1CCCCC1)S(=O)(=O)c1ccc(NC(=O)C2CCCCC2)cc1	HTT aggregate 1.78µM
Cc1ccnc(N/C=C(\C#N)c2nc(-c3cccc(Br)c3)cs2)c1	Epigenetic derep 16µM, TSG101-PTAP inh inconclusive
CN(Cc1ccc(Cl)cc1)C(=O)CCl	HTT aggregate inconclusive
Cc1nc(N2CCC(C)CC2)c2c(C)c(C(=O)Nc3ccc(C(F)(F)F)cc3)sc2n1	PINK1 modulator 40µM
O=S(=O)(c1ccccc1)n1ccc2ccccc21	HTT aggregate 11.2µM, Anesthetic bind inconclusive
CCOC(=O)C(C(=O)OCC)C1N=C(N)N=C2Oc3ccccc3N21 (centres undefined)	HTT aggregate 3.16µM
CCOc1ccc(S(=O)(=O)N(C(=O)c2ccco2)c2cc3sc(=O)oc3c3ccccc23)cc1	HTT cytoprotect 0.89µM, Anesthetic bind inconclusive
Cn1nccc1C(=O)Oc1ccc(/C=N/NC(=O)c2ccccc2O)cc1	HTT aggregate inconclusive, HTT cytoprotect 0.89µM
NC(=O)c1ccc(NC(=O)CSc2nnc(C3CCCCC3)n2N)cc1	none (no result: HTT aggregate, HTT cytoprotect, Epigenetic derep)
Cc1cc(C)cc(C(=O)N2CCCCCC2)c1	Anesthetic bind 13µM
CN(C(=O)c1cnn(-c2nccc(-c3ccccc3C(F)(F)F)n2)c1C1CC1)C1CCOC1 (centres undefined)	none (no result: HTT aggregate, HTT cytoprotect, Epigenetic derep, TSG101-PTAP inh, Anesthetic bind)
Cc1nc(N2CCC(C)CC2)c2c(C)c(C(=O)Nc3cccc(C(F)(F)F)c3)sc2n1	none
CCOc1ccc(NC(=O)Cn2cc(C(=O)c3ccc(OCC)cc3)c(=O)c3cc4c(cc32)OCCO4)cc1	Epigenetic derep 20µM (no result: HTT aggregate, HTT cytoprotect, TSG101-PTAP inh)
COC(=O)c1cn([C@@H]2C[C@@H](C(=O)Nc3cccc(SC)c3)N(C3CCCC3)C2)nn1	none (no result: HTT aggregate, HTT cytoprotect, Epigenetic derep, TSG101-PTAP inh, Anesthetic bind)
CCOC(=O)CN1C(=O)C(CC)Oc2ccccc21 (centres undefined)	none
O=C(CSc1nc2ccccc2s1)Nc1nccs1	HTT aggregate 20µM (no result: PINK1 modulator)
Cc1cc(Cl)nc2nc(Cl)ccc12	none (no result: HTT aggregate, HTT cytoprotect, Epigenetic derep, TSG101-PTAP inh, Anesthetic bind)
Cc1cccc(NC(=O)c2ccc(NCCc3ccccc3)c([N+](=O)[O-])c2)c1	Epigenetic derep 18µM, TSG101-PTAP inh inconclusive, PINK1 modulator 14µM
O=[N+]([O-])c1ccc(N/N=C/c2sc(N3CCOCC3)nc2-c2ccccc2)c(S(=O)(=O)Nc2ccc(Cl)cc2)c1	HTT aggregate 3.55µM, Epigenetic derep inconclusive, PINK1 modulator inconclusive
CC1(C2CCN(Cc3c[nH]c4ccccc34)CC2)NC(=O)N(CCN2CCOCC2)C1=O (centres undefined)	none (no result: HTT aggregate, HTT cytoprotect, Epigenetic derep, TSG101-PTAP inh, Anesthetic bind)
CS(=O)(=O)Nc1ccccc1C(=O)Nc1cccc(Cl)c1	HTT aggregate 11.2µM
Cc1cc(C)c(S(=O)(=O)n2ccc3ccccc32)c(C)c1	HTT aggregate 10µM, PINK1 modulator 39.8µM
Cc1cccc(NC(=O)C(C)OC(=O)c2ccccc2NS(=O)(=O)c2cc(C)c(C)c([N+](=O)[O-])c2)c1 (centres undefined)	PINK1 modulator 20µM
CC1CCC(C(=O)NC(C(=O)OCC(=O)c2ccc(Br)cc2)C(C)C)CC1 (centres undefined)	none (no result: HTT aggregate, HTT cytoprotect, TSG101-PTAP inh)
NC(=O)[C@@H]1CCCN1C(=O)c1cc(NC(=O)c2ccccc2)cc2ncn(C3CCCC3)c12	none (no result: HTT aggregate, HTT cytoprotect, Epigenetic derep, TSG101-PTAP inh, Anesthetic bind)
Cc1cccc(N(C)S(=O)(=O)c2nnc(NC(=O)C(C)Oc3ccccc3)s2)c1 (centres undefined)	none (no result: HTT aggregate, HTT cytoprotect, TSG101-PTAP inh)
Cn1nc(C(F)(F)F)c(/C=N/OC(=O)c2ccccc2)c1Sc1ccc(Cl)cc1	HTT aggregate 14µM
CCCCC[n+]1cccc2c3ccccc3ccc21	HTT aggregate 2.5µM
CN(C)c1ccc(-c2nc(NC3CCNCC3)c3ccccc3n2)cc1	Epigenetic derep 2.8µM (no result: HTT aggregate, TSG101-PTAP inh)

Screening data from PubChem BioAssay.
